Source: PubChem BioAssay (National Center for Advancing Translational Sciences (NCATS))
This is a sample that favours compounds with a hit; in the whole collection about 4.6% have one here.
TRHR ag = TRH receptor (human) agonism; TRHR cells, calcium flux fluo-8, FDSS agonist mode; P34981; 360,000 compounds, 0.18% hits; activation, % at 2 µM
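Fluo-8-loaded TRHR cells; 10 s baseline, compound added, kinetic Ca2+ fluorescence read 1/s, agonist mode.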
D1 PAM = enhances dopamine response at the human D1 receptor. 360,000 compounds, 0.036% hits. P21728. HEK293 TREx D1 cells, calcium flux, dopamine EC20 potentiation. potentiation, % at 10 µM; in the data active = potentiation above about 30%
Target sequence (P21728 whole entry, looked up): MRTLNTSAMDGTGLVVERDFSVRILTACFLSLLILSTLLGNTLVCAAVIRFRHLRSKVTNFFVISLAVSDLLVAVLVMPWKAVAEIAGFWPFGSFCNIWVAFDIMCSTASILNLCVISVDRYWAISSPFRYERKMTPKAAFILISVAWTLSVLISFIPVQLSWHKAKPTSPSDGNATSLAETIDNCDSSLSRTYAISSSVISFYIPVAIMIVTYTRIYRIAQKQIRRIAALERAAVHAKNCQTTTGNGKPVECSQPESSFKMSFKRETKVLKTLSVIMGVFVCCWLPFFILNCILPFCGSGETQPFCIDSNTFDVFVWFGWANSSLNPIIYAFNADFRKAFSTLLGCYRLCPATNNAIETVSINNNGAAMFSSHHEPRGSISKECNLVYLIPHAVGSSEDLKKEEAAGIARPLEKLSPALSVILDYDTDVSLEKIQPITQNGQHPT
D1 agonist = human D1 receptor agonism | 360,000 compounds, 1% hits | HEK293 T-REx D1 cells, calcium flux, agonist mode | P21728 | activation, % at 2 µM
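Inducible HEK293 T-REx D1 cells, force-coupled to calcium signalling, were plated at 4000 cells/well with tetracycline and held overnight at 30 C. After no-wash calcium dye loading, compound-evoked calcium rise over 180 s flagged agonists.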
D1 antag = blocks dopamine activation of the human D1 receptor; P21728; HEK293 TREx D1 cells, calcium flux, dopamine EC80; active compounds read low; activity change, negative = inhibition, % at 10 µM; 360,000 compounds, 3.2% hits; in the data active = activity change below about -30%
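Kinetic fluorescence of a calcium dye serves as the read-out. D1-expressing Hek293 Trex cells, induced overnight at 30 C, are exposed to compound for 180 s before an EC80 dopamine addition, then read 180 s further.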
TRHR enhancer = allosteric enhancers of human TRH receptor; P34981; TRHR cells, fluo-8 calcium fluorescence, EC20 TRH enhancement; enhancement, % at 2 µM; 360,000 compounds, 0.66% hits; in the data active = enhancement above about 30%
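Enhancer read-out: after compound pinning and an initial kinetic agonist-mode read, an EC20 of TRH (10 nM final) was injected and fluo-8 calcium signal (Ex 480/Em 530) followed at 1 s/cycle for 100 cycles in TRHR-expressing cells.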
Each line names hits and unclear results; the compound was inactive in the other large screens; ! = not active in a repeat. Cut-off read from the data, not from the text of the source, unless noted: active = activation above about 30%; inactive = the rest.

CC(=O)OCC[N+](C)(C)C	TRHR ag 36, D1 agonist 46!
Cn1c(=O)n(C)c2cc(CNCCc3ccccc3)ccc21	none
COC(=O)CSC1=NN1c1cc(C)nc(N)n1	D1 antag -32.8
O=c1[nH]c(O)c(C=Nc2ccccc2[N+](=O)[O-])c(=O)[nH]1	D1 antag -47
CCN(CC(=O)Nc1ccc(NC(C)=O)cc1)C(=O)CSC(c1ccccc1)c1ccccc1	D1 agonist 45
Cc1nc2ccccc2c(=O)n1-c1ccc(C(=O)O)cc1	TRHR enhancer 31
CCOC(=O)c1ccc(NC(=O)c2cccn(Cc3ccccc3F)c2=O)cc1	none
Cc1onc(-c2c(Cl)cccc2Cl)c1C(=O)Nc1ccc2c(C(F)(F)F)cc(=O)oc2c1	D1 antag -30
O=C(N/N=C/c1c(O)n(CCc2ccc(F)cc2)c(=O)[nH]c1=O)c1ccncc1	none
COc1ccccc1CCNC1CCC(C(C)(C)C)CC1 (stereo not drawn)	D1 agonist 88.9
S=C=Nc1cccc(C2(N3CCCCC3)CCCCC2)c1	D1 antag -91
Fc1ccc(CCNCc2ccc(Br)cc2)cc1	D1 agonist 33
COCCNC(=O)c1c(NC(=O)c2ccc(Br)o2)n(Cc2ccccc2)c2nc3ccccc3nc12	D1 agonist 37
CC1(C)CSC(=NCc2ccccc2)N1	TRHR ag 77, D1 PAM 36, D1 agonist 152, D1 antag -38
Fc1ccc(CCNCc2cccc(Cl)c2)cc1	D1 agonist 42
O=C1CN=C(c2ccccc2)c2cc(Cl)ccc2N1Cc1ccc(Cl)cc1	none
COc1cc(C)c(CNCCc2c[nH]c3ccccc23)cc1C	none
CCN1C(=O)C(=Cc2ccc(N3CCOCC3)o2)C(=O)N(CC)C1=S	D1 agonist 65.9
CCOc1cccc(CNCCc2c(C)[nH]c3ccc(OC(F)(F)F)cc23)c1O	D1 agonist 117
Nc1ccc2cc(Br)ccc2c1	D1 antag -31
COC(=O)C1=C(c2ccccc2)C[C@@H]2CC[C@H]1N2C	none
CCOc1cc2c(cc1OCC)-n1cccc1C(c1ccc(OC)c(O)c1)NC2 (stereo not drawn)	D1 agonist 96
Cc1ccccc1-n1c(O)c(/C=N/Nc2nc3c(c(=O)n(C)c(=O)n3C)n2C)c(=O)[nH]c1=S	D1 antag -60
C=CCn1c(O)c(C(CC)=NCc2ccc3c(c2)OCO3)c(=O)[nH]c1=O	none
O=C(COc1ccc(Cl)cc1Cl)N1CCN(C/C=C/c2ccccc2)CC1	none
c1ccc(CNc2c3c(nc4ccccc24)CCC3)cc1	D1 antag -50
O=C1C2CCN(CC2)C1Cc1ccccc1O (stereo not drawn)	none
CCCCc1ccc(NC(=O)c2cccn(Cc3ccc(Cl)cc3)c2=O)cc1	none
Brc1ccc(Oc2ccc(Br)cc2Br)c(Br)c1	none (no result: D1 antag)
CC(C)C[C@H](NC(=O)[C@@H]1CCCN1C(=O)[C@@H](N)Cc1ccc(O)cc1)C(=O)NCC(N)=O	D1 antag -37
CC(Cc1ccccc1)NCC(=O)Nc1cc(N(C)C)nc2ccccc12 (stereo not drawn)	D1 antag -50.1
O=C1NC(=O)N(c2ccc3c(c2)OCO3)C(=O)/C1=C/c1ccc(N2CCCC2)o1	D1 agonist 33.2
Cc1cccc(N2C(=O)NC(=O)/C(=C/c3ccc(-c4ccc(C(=O)O)c(Cl)c4)o3)C2=O)c1	none
CC(C)[C@@]1(NC(=O)[C@@H]2C=C3c4cccc5[nH]cc(c45)C[C@H]3N(C)C2)O[C@@]2(O)[C@@H]3CCCN3C(=O)[C@H](Cc3ccccc3)N2C1=O	none
COc1ccc2c(c1)CC1(CN2C)C(=O)NC(=O)N(c2ccc(F)cc2)C1=O (stereo not drawn)	D1 antag -82
Cc1ccccc1-n1c(/C=C/c2ccccc2F)nc2ccccc2c1=O	none
COC(=O)c1cc(C(O)(C(=O)OC)C(F)(F)F)c(/N=C/N(C)C)s1 (stereo not drawn)	TRHR enhancer 39
Cc1cc(OC(=O)N(C)C)nc2c1c(C)nn2C	TRHR enhancer 40
Cc1ccc(N2C(=O)CC(=O)NC2=O)cc1	none
Cc1ccc(-c2nn3c(=O)cc(CN4CCN(C(=O)COc5ccc(C)c(C)c5)CC4)nc3s2)cc1	none
Cc1cc(OCC(=O)N2CCN(CCc3ccncc3)CC2)ccc1Cl	none
CCOc1ccc(CN(CCc2ccc3c(c2)OCO3)Cc2ccc(CC)cc2)cc1	none
CCCc1nc(SC)ncc1C(=O)Nc1ccc(Cl)cc1C(=O)c1ccccc1	none
O=C(c1ccc2c(c1)N(Cc1ccc(F)cc1Cl)C(=O)c1ccccc1S2)N1CCC2(CC1)OCCO2	none
COc1ccccc1N=Cc1c(O)n(C)c(=O)n(C)c1=O	D1 antag -35.4
COc1ccc(NC(=O)CN2C(=O)CN=C(c3ccccc3)c3ccccc32)c(OC)c1	none
CC(C)[C@H]1C(=O)N2CCC[C@H]2[C@]2(O)O[C@](NC(=O)[C@@H]3C=C4c5cccc6[nH]cc(c56)C[C@H]4N(C)C3)(C(C)C)C(=O)N12	D1 antag -34
CCCCn1c(O)c(C(CC)=NCc2ccc3c(c2)OCO3)c(=O)[nH]c1=O	D1 antag -34
CN1CCN(c2ccc(/C=C3\C(=O)NC(=S)N(c4cccc(Br)c4)C3=O)o2)CC1	D1 agonist 90.4
COc1ccc2c(c1)CC1(CN2C)C(=O)NC(=O)N(c2ccc(C)cc2)C1=O (stereo not drawn)	none
COc1ccc(CC(C)NCCC(c2ccccc2)c2ccccc2)cc1 (stereo not drawn)	D1 agonist 43
Cc1ccc(-n2c(/C=C/c3ccccc3)nc3ccccc3c2=O)cc1Cl	none
COc1ccc(N2C(=O)CC(=O)NC2=O)cc1	D1 antag -79
CN1C(=O)/C(=C\c2ccc(N3CCCCC3)o2)C(=O)NC1=S	D1 agonist 32.7
O=C(CN1CCCC1=O)Nc1ccccc1	D1 antag -35
CN(c1ccc(OCC(=O)N2CCN(C/C=C/c3ccccc3)CC2)cc1)S(=O)(=O)c1cccs1	D1 antag -43
Cc1[nH]c2ccc(OC(F)(F)F)cc2c1CCNCc1cccc([N+](=O)[O-])c1	none
O=C(N/N=C/c1c(O)n(CCc2ccccc2)c(=O)[nH]c1=O)c1ccncc1	D1 antag -37
Cc1cc(-n2c(/C=C/c3ccc(Br)s3)nc3ccccc3c2=O)ccc1Br	none
O=C1CC(c2ccccc2Br)c2c(c3ccccc3oc2=O)O1 (stereo not drawn)	none
Cc1ccc(-n2cc(CNC(C)Cc3cnccn3)c(-c3cccc(C)c3)n2)cc1 (stereo not drawn)	D1 agonist 37
COc1ccc(Cl)cc1N=Cc1c(O)n(C)c(=O)n(C)c1=O	none
COc1ccccc1CCNC1CCCCCC1	none
Nc1c(C(=O)Nc2ccc(OC(F)(F)F)cc2)sc2nc3c(cc12)N1CCC3CC1	none
